The inhibition is the drop in the measured response relative to a control, in per cent.

The values that follow come from PubChem BioAssay.

Experiment [1] in a line: polyglutamine-triggered caspase-3 activation inhibitors, cell-based (AID 1583). The settings on record: polyglutamine-induced caspase-3 activation, cell assay; stronger effect = higher value;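 tested at 10 µM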.
Experiment [2] can be described thus: suppressors of polyQ aggregation in yeast, 75Q-TubU reporter (AID 1593). As to conditions: Yeast 75Q polyglutamine aggregation reporter.
The nature of experiment [3]: rescue of polyQ-huntingtin neuronal dysfunction in worms, whole organism, C. elegans mechanosensory neurons, N-terminal huntingtin (AID 1599). As to conditions: touch response, stronger effect = higher value.
Experiment [4] can be described thus: inhibitors of mitochondrial cytochrome c release, biochemical, purified mitochondria (AID 1603).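 Note: mouse liver mitochondria challenged with calcium chloride; signal normalized to the plate average as 100%.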 As to conditions: stronger effect = lower value.
Experiment [5] can be described thus: inhibitors of polyQ protein aggregation (AID 1604). The settings on record: polyglutamine-induced protein aggregation inhibition assay; stronger effect = higher value; tested at 2.5 µM.
Experiment [6] in a line: enhancers of glutamate uptake in motor neurons, MN-1 cell line (AID 1612).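 Note: tested at 1 µM final; 0% = mean of DMSO vehicle wells on each plate; positive means more glutamate uptake than control and negative means less.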 As to conditions: MN-1 motor neuron cells, stronger effect = higher value.
Experiment [7] in a line: reducers of polyQ inclusions in PC12 cells, cell-based, NGF-treated PC12, GFPQ80 (AID 1614).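 Note: lower means fewer inclusions and 0 means no inclusions at all.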 The settings on record: PC12 NGF-treated GFP-polyQ80 inclusion reduction.
Experiment [8] can be described thus: suppressors of polyglutamine aggregation in yeast, 75Q-TubH (AID 1616). As to conditions: S. cerevisiae 75Q-TubH polyglutamine aggregation suppression; stronger effect = higher value.
Experiment [9] in a line: protection against mutant huntingtin cytotoxicity, PC12 cells, LDH release (AID 1610). As to conditions: PC12 mutant huntingtin toxicity, final LDH at 4 uM, stronger effect = lower value. On the technique in general: LDH in the medium is a marker of cell lysis.

Results filed as inconclusive are left out. For some assays here: Entries with a potency or affinity are not part of this list.

Consider `CN1C2CC(OC(=O)[C@H](CO)c3ccccc3)C[C@H]1CC2O` (stereo partly specified), for which the inhibition in experiment [1] was determined as 17.4%. In experiment [2], this compound yielded a score of 1.3. The compound further displayed a rescue above control in experiment [3] of -1.97. The cytochrome c release ratio in experiment [4] was 0.75. Further, in [5], the inhibition of aggregation came to 83.9%. Moreover, the glutamate uptake change in experiment [6] was 4.44%. For the same compound, the inclusion score in experiment [7] is 2. Moreover, the aggregation suppression score in experiment [8] was found to be 1.3.

For `CNC(C)C(=O)c1ccccc1` (stereo unspecified), the inhibition in experiment [1] is -15.1%. Moreover, in experiment [2], the score is 1.02. Besides, in experiment [3], the rescue above control is -6.75. For the same compound, the cytochrome c release ratio in experiment [4] was 1.05. Further, in [5], the inhibition of aggregation stood at 49.7%. Also, the glutamate uptake change in experiment [6] was -3.86%. In addition, the inclusion score in experiment [7] was 2. The compound also showed an aggregation suppression score in experiment [8] of 1.11.

Turning to `CCCCCc1cc(O)c2c(c1)OC(C)(C)c1ccc(C)cc1-2`, the inhibition in experiment [1] stood at 29.1%. In [2], this compound showed a score of -1.59. In experiment [3], this compound returned a rescue above control of 9.18. For the same compound, the cytochrome c release ratio in experiment [4] was 1.94. For the same compound, the inhibition of aggregation in experiment [5] was -2.04%. The compound further came in with a normalised LDH release in experiment [9] of 0.953. Moreover, in experiment [6], the glutamate uptake change was -26.4%. This compound also came in with an aggregation suppression score in experiment [8] of -0.155.

`CC[C@@H]1[C@@H](O)N2C3C[C@H]1C1C(O)[C@]4(C[C@@H]12)c1ccccc1N(C)[C@@H]34` (stereo partly specified): the inhibition in experiment [1] came out at 7.74%. This compound displayed a score in experiment [2] of 0.91. The rescue above control in [3] was -2.66. The cytochrome c release ratio in experiment [4] turned out to be 0.89. Further, the inhibition of aggregation in experiment [5] is -46.3%. Further, the glutamate uptake change in [6] was -1.35%. In experiment [7], the inclusion score came out at 2. In experiment [8], this compound gave an aggregation suppression score of 1.31.

For `O=C1Nc2ccc(Cl)cc2C(c2ccccc2)=NC1O` (stereo unspecified), in experiment [1], the inhibition was -2.46%. Further, the score in experiment [2] came to 1.01. In experiment [3], this compound gave a rescue above control of -7.17. The cytochrome c release ratio in [4] is 1.14. Further, in experiment [5], the inhibition of aggregation worked out at 32%. Besides, the glutamate uptake change in experiment [6] is 0.27%. Besides, the aggregation suppression score in experiment [8] worked out at 0.898.

Turning to `COC(=O)C1C(OC(=O)c2ccccc2)CC2CCC1N2C` (stereo unspecified), in [1], the inhibition is -2.13%. The score in experiment [2] worked out at 1.1. The rescue above control in [3] was -9. Further, the cytochrome c release ratio in [4] is 0.85. Moreover, the inhibition of aggregation in experiment [5] was 32%. Moreover, the glutamate uptake change in experiment [6] was -26.1%. For the same compound, the inclusion score in [7] was found to be 2. The same compound registered an aggregation suppression score in experiment [8] of 1.26.

On to `CN1C2CCC1C(C(=O)O)C(OC(=O)c1ccccc1)C2` (stereo unspecified), for which the inhibition in experiment [1] was -11.5%. In [2], this compound had a score of 0.85. Further, the rescue above control in [3] was -9.16. Also, in experiment [4], the cytochrome c release ratio came to 1.03. For the same compound, the inhibition of aggregation in experiment [5] is 41.5%. The glutamate uptake change in experiment [6] was -21%. Further, the inclusion score in experiment [7] is 2. Further, the aggregation suppression score in [8] was 1.17.

`CN1CC[C@]23c4c5ccc(O)c4O[C@H]2[C@H](O)C=CC3[C@H]1C5` (stereo partly specified): the inhibition in experiment [1] came to 2.86%. The compound further displayed a score in [2] of 1.09. The rescue above control in [3] was -1.93. Moreover, in [4], the cytochrome c release ratio turned out to be 1.03. Moreover, in experiment [5], the inhibition of aggregation is 32%. Also, the glutamate uptake change in [6] stood at 6.58%. Further, in experiment [7], the inclusion score is 2. Also, the aggregation suppression score in experiment [8] was determined as 1.13.

As to `CC(N)Cc1ccccc1` (stereo unspecified), the inhibition in experiment [1] stood at 18%. In experiment [2], this compound had a score of 0.93. The rescue above control in [3] was -1.93. In addition, the cytochrome c release ratio in experiment [4] turned out to be 0.82. Also, in experiment [5], the inhibition of aggregation is 10.2%. Moreover, the glutamate uptake change in experiment [6] came to 31.4%. This compound also came in with an inclusion score in experiment [7] of 2. Moreover, the aggregation suppression score in experiment [8] is 0.923.
